PBM binding z-score data for 39 sequences are collected here from the supplement of paper PMC6555819.

The first assay relates to PPARg:RXRa 270nM:90nM, anti-RXR (NR concentration 270 nM, RXRa partner concentration 90 nM). Nature of the assay: PBM binding z-score (relative to random genomic background probes); higher = stronger binding; sequences stand for … in GC…GCGATTGACAGCGTAGAATGAAGG
The procedure, abridged:
(§1)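 Ligand-free nuclear receptor dimers were bound for 1 h to custom Agilent 4×180K protein-binding microarrays. Detection used antibodies against each partner (one per run). Binding z-scores rest on regression-normalized fluorescence, with random background probes as the reference.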
As for TCTTGTAGATTAGCAGGTTAAGAAAGCTGGCCAA, the PBM binding z-score was determined as 1.4.

Turning to CGAACTAGGTCAGAACAGGACAGTGAAGGATGAT, the PBM binding z-score is 4.45.

Consider CCTACTGGCCCAAAGGTCATTGATTCCAATGCTC, for which the PBM binding z-score turned out to be 7.17.

Sequence CGAACCAGGGCATGAGTTGATAGCAAATGCCGAT had a PBM binding z-score of 1.2.

With TTCCCAAGGTGAAAGGTCGTTGATGCACGCCTTG, the PBM binding z-score amounted to 7.35.

Regarding CCTGCTACGTCATGGTCAGCTAATCTACAGTATG, the PBM binding z-score is -0.67.

TCGAGTAGGTTACCAATGAGGCATTCAGCTTTCT yielded a PBM binding z-score of 1.15.

With AGTCAAAGTTCATCTAGGTAACGTACGATATGCT, the PBM binding z-score turned out to be 6.46.

In the case of TCTAGGTGGTCACGGAGGTCACACACGACGGGTA, the PBM binding z-score amounted to 4.2.

In turn, ACTAGCAGGCCAAGGGTCACCCAAGATTAGTCCG registered a PBM binding z-score of 7.88.

Take GATACAGTGTCAGCTAGAGGCCAGAGTATGGAAA: the PBM binding z-score is -0.349.

For the sequence CCTTCTGGGCCATCAGGTCATTGATATCAACGTT, the PBM binding z-score is 3.33.

TCTTGTAGATAAACAGGAGGTTAAGAAAGATCGA yielded a PBM binding z-score of 1.3.

The sequence CCTACTGGGCCAAGGGTCATTGATTCCAATGCTC returned a PBM binding z-score of 9.04.

With GCTTGGAGATCAAGGTTAAGAAAGACTAAGCTAA, the PBM binding z-score is 0.864.

ATCTCTAGGTAAGACTCAGTTCAGCGAAGAACGC yielded a PBM binding z-score of 0.241.

Sequence TCTAGTTTGTCACGGAGGTCACACACGACGGGTA came in with a PBM binding z-score of 3.52.

TCTGGTAGATCAAGCAGGTTAAGAAAGCCTGAGT: the PBM binding z-score worked out at 0.81.

As for TTACCAAGGTGAGCTGAGGCCGTTGATCCAACTC, the PBM binding z-score was -0.253.

The sequence TCTTGTAGCTCAATAGAGGTTAAGAAAGTGCGCT showed a PBM binding z-score of 0.893.

With ATCTCTAGGGAACCAAGTTCAGTGAATGCCGAAC, the PBM binding z-score is 0.046.

With TCTATTAGTTGAAGGACAACCGACGAGTCCGTTT, the PBM binding z-score is 2.04.

Sequence ACTAGCAGGCCAAGTTGGGGTCACTCAAACAAAG displayed a PBM binding z-score of 2.88.

With TTACCAATGTGAGCTGAGGTCGTTGATCCAACTC, the PBM binding z-score was 0.638.

Consider TCATATAGGTAATACAGGTGAAAATCGGCATCTA, for which the PBM binding z-score amounted to 2.58.

The sequence TCTGCTAGGTCTGTTGGTCAGCTAACGAGCTGCC registered a PBM binding z-score of 0.384.

As to TCTAGTTGGTCACGGAGGTCAAACACGACGGGTA, the PBM binding z-score is 4.13.

As to TCATTTAGGTAAAAGGTGAAAGTCGGTGTGGTAA, the PBM binding z-score amounted to 8.2.

Sequence CGTCCAAGGTCAGAGAGGGCAGTGAATGCCGAGT registered a PBM binding z-score of 2.88.

In turn, AATACAGGGTCACTAGGCCAGACTAGGTACGAAT registered a PBM binding z-score of 6.41.

ACTTACGGGCCAACGAGGTTATAGCACGCGTATA: the PBM binding z-score came out at 0.372.

Take CACCCTAGGTCAGGGCCAGTATAGGAGGAACGTT: the PBM binding z-score came out at 1.08.

Sequence CGAACTAGGTCGTTGACAGGACAGTGAATAGTAA registered a PBM binding z-score of 2.02.

With TCGAGTAGGTTACCAAAGGGGCATTCAGCTTTCT, the PBM binding z-score worked out at 1.33.

Regarding TCTTGTAGACCAGCAGGTTAAGAAAGCTGGCCAA, the PBM binding z-score came to 1.27.

Sequence CCTATTAGTTGACCATAAGGGCAGCCGAAGCTCG had a PBM binding z-score of 0.442.

On to CATACATGGTCAGCTAGGCCAGAGTAGGGACGGC, for which the PBM binding z-score is -0.789.

TCTTGTAGATCAATAGAGTTTAAGAAAGTGCGCT yielded a PBM binding z-score of 1.

AGAATGAGGTTATACGTAGATAAGGGAAGAAAGT displayed a PBM binding z-score of 2.07.

A further assay relates to PPARg:RXRa 30nM:10nM, anti-RXR (NR concentration 30 nM, RXRa partner concentration 10 nM). Described as above. The procedure, abridged:
as §1
Sequence TCTTGTAGATTAGCAGGTTAAGAAAGCTGGCCAA showed a PBM binding z-score of 2.55.

For the sequence CGAACTAGGTCAGAACAGGACAGTGAAGGATGAT, the PBM binding z-score worked out at 1.53.

In turn, CCTACTGGCCCAAAGGTCATTGATTCCAATGCTC had a PBM binding z-score of 5.9.

As for CGAACCAGGGCATGAGTTGATAGCAAATGCCGAT, the PBM binding z-score was -0.166.

TTCCCAAGGTGAAAGGTCGTTGATGCACGCCTTG had a PBM binding z-score of 6.2.

As for CCTGCTACGTCATGGTCAGCTAATCTACAGTATG, the PBM binding z-score is -0.17.

Turning to TCGAGTAGGTTACCAATGAGGCATTCAGCTTTCT, the PBM binding z-score amounted to 1.28.

In turn, AGTCAAAGTTCATCTAGGTAACGTACGATATGCT registered a PBM binding z-score of 3.66.

TCTAGGTGGTCACGGAGGTCACACACGACGGGTA registered a PBM binding z-score of 3.06.

For the sequence ACTAGCAGGCCAAGGGTCACCCAAGATTAGTCCG, the PBM binding z-score was determined as 6.88.

Regarding GATACAGTGTCAGCTAGAGGCCAGAGTATGGAAA, the PBM binding z-score is -0.273.

CCTTCTGGGCCATCAGGTCATTGATATCAACGTT displayed a PBM binding z-score of 1.09.

For TCTTGTAGATAAACAGGAGGTTAAGAAAGATCGA, the PBM binding z-score was 2.82.

CCTACTGGGCCAAGGGTCATTGATTCCAATGCTC came in with a PBM binding z-score of 8.43.

GCTTGGAGATCAAGGTTAAGAAAGACTAAGCTAA came in with a PBM binding z-score of 0.225.

Sequence ATCTCTAGGTAAGACTCAGTTCAGCGAAGAACGC yielded a PBM binding z-score of 0.0173.

The sequence TCTAGTTTGTCACGGAGGTCACACACGACGGGTA had a PBM binding z-score of 3.81.

In turn, TCTGGTAGATCAAGCAGGTTAAGAAAGCCTGAGT showed a PBM binding z-score of 2.17.

For the sequence TTACCAAGGTGAGCTGAGGCCGTTGATCCAACTC, the PBM binding z-score was -0.438.

TCTTGTAGCTCAATAGAGGTTAAGAAAGTGCGCT yielded a PBM binding z-score of 1.96.

For ATCTCTAGGGAACCAAGTTCAGTGAATGCCGAAC, the PBM binding z-score came to 0.00419.

TCTATTAGTTGAAGGACAACCGACGAGTCCGTTT: the PBM binding z-score was 4.25.

For the sequence ACTAGCAGGCCAAGTTGGGGTCACTCAAACAAAG, the PBM binding z-score is 0.385.

TTACCAATGTGAGCTGAGGTCGTTGATCCAACTC came in with a PBM binding z-score of 0.496.

TCATATAGGTAATACAGGTGAAAATCGGCATCTA: the PBM binding z-score is 4.1.

As for TCTGCTAGGTCTGTTGGTCAGCTAACGAGCTGCC, the PBM binding z-score was found to be 0.834.

The sequence TCTAGTTGGTCACGGAGGTCAAACACGACGGGTA yielded a PBM binding z-score of 3.76.

TCATTTAGGTAAAAGGTGAAAGTCGGTGTGGTAA: the PBM binding z-score was 9.56.

CGTCCAAGGTCAGAGAGGGCAGTGAATGCCGAGT yielded a PBM binding z-score of 0.148.

On to AATACAGGGTCACTAGGCCAGACTAGGTACGAAT, for which the PBM binding z-score came to 3.21.

ACTTACGGGCCAACGAGGTTATAGCACGCGTATA showed a PBM binding z-score of 0.0261.

CACCCTAGGTCAGGGCCAGTATAGGAGGAACGTT: the PBM binding z-score was -0.0218.

For the sequence CGAACTAGGTCGTTGACAGGACAGTGAATAGTAA, the PBM binding z-score came out at 0.441.

Turning to TCGAGTAGGTTACCAAAGGGGCATTCAGCTTTCT, the PBM binding z-score worked out at 0.963.

As to TCTTGTAGACCAGCAGGTTAAGAAAGCTGGCCAA, the PBM binding z-score came out at 2.61.

CCTATTAGTTGACCATAAGGGCAGCCGAAGCTCG: the PBM binding z-score was -0.292.

With CATACATGGTCAGCTAGGCCAGAGTAGGGACGGC, the PBM binding z-score is -0.741.

The sequence TCTTGTAGATCAATAGAGTTTAAGAAAGTGCGCT registered a PBM binding z-score of 2.5.

Sequence AGAATGAGGTTATACGTAGATAAGGGAAGAAAGT returned a PBM binding z-score of 1.02.
